Reference: PubChem BioAssay (Tox21)
Values joined by “and” are separate entries in the source; they are usually repeats but may differ in a detail not shown here. Equal values may be shown once. Inconclusive results are not listed. A call without a number means that no potency is given here. Some compounds were tested as several samples or in several runs, with calls that do not always agree. Active and inactive are the calls of the source. Calls come from the whole dose curve; as a rule, active = well fitted cell-killing curve with a large enough effect in the repeat runs; inconclusive = weak or mixed curves; inactive = flat fitted curve, though single readings scatter.

test: qHTS RealTime-Glo MT Cell Viability Assay in HepG2 cells - 32 hour (AID 1224877); settings: RealTime-Glo luminescence; series mostly up to 76.8 µM; note: nearly all actives have a fitted effect of over 55% in size
Excerpt: U.S. Tox21 Program National Center for Advancing Translational Sciences [NCATS] NIH Chemical Genomics Center [NCGC] U.S. Environmental Protection Agency [EPA] National Institutes of Environmental Health Sciences [NIEHS] National Toxicology Program [NTP] U.S. Food and Drug Administration [FDA] Tox21 Assay Overview: Measure of cell viability is critical in the cell-base assay. Analysis of cell viability is necessary for the characterization of cell responses to cytotoxic drugs and environmental stress. A RealTime-Glo MT Cell Viability Assay to monitor cell viability in real time of continues cell culture during 40 hours of compound treatment was used to screen Tox21 10K library compounds in HepG2 cells. The RealTime-Glo MT Cell Viability Assay is a nonlytic, homogeneous, bioluminescent method to measure cell viability in real time using a simple, plate-based method. The assay involves adding NanoLuc luciferase and a cell-permeant prosubstrate to cells in culture. Viable cells reduce the proprietary prosubstrate to generate a substrate for NanoLuc luciferase. This substrate diffuses from cells into the surrounding culture medium, where it is rapidly used by the NanoLuc Enzyme to produce a luminescent signal. The signal correlates with the number of viable cells, making the assay well suited for cytotoxicity studies.
Tox21 Assay Protocol Summary: The mixture of HepG2 cell suspension and reagents were dispensed at 600cells/6 ul/well in 1536-well tissue culture treated black solid bottom plates using a Multidrop dispenser. After the assay plates were incubated at a 37 C/5% CO2 incubator for 5 hours, 23 nL of compounds dissolved in DMSO, positive and negative controls was transferred to the assay plate by a pintool work station. The plates were incubated at 37 C for 40 hours. The luminescence intensity were measured at 0h, 8h, 16h, 24h, 32h and 40h time points using ViewLux plate reader during compound treatment.
Potency is the fitted concentration of half-maximal effect.

| Structure (SMILES) | Potency |
| --- | --- |
| COc1cc(/C=C/C(=O)O[C@H]2CC[C@]34C[C@]35CC[C@]3(C)[C@@H]([C@H](C)CCC=C(C)C)CC[C@@]3(C)[C@@H]5CC[C@H]4C2(C)C)ccc1O | inactive |
| Cc1onc(-c2ccccc2Cl)c1C(=O)N[C@@H]1C(=O)N2[C@@H]1SC(C)(C)[C@@H]2C(=O)O | inactive |
| C[C@@H](NCCCc1cccc(C(F)(F)F)c1)c1cccc2ccccc12 | 16.9 µM (active) |
| CN(C)CCCOC1(Cc2ccccc2)CCCCCC1 | inactive |
| O=[N+]([O-])c1cc([N+](=O)[O-])c2ccc(S(=O)(=O)O)cc2c1O | inactive |
| CCCCCCCCNC(C)C(O)c1ccc(SC(C)C)cc1 (stereo not given) | 13.4 µM (active) |
| CCC(C)(C)C1CCCCC1OC(C)=O (stereo not given) | inactive |
| Clc1ccccc1C(c1ccccc1)(c1ccccc1)n1ccnc1 | 24.5 µM (active) and inactive |
| O=C(NO)C1(NS(=O)(=O)c2ccc(Oc3ccc(F)cc3)cc2)CCOCC1 | inactive |
| O=c1[nH]cnc2nc[nH]c12 | inactive |
| C[C@]12CCC(=O)C=C1CC[C@@H]1[C@@H]2[C@@H](O)C[C@@]2(C)[C@H]1CC[C@]2(O)C(=O)COC(=O)CCC(=O)O | inactive |
| OCc1c[nH]c2ccccc12 | inactive |
| C[C@H]1[C@H]2CC[C@H]3[C@@H]4CC=C5C[C@@H](N(C)C)CC[C@]5(C)[C@H]4CC[C@]23CN1C | inactive |
| CCCCCCCCCCCCCCCS(=O)(=O)Oc1ccccc1 | inactive |
| CN(C)c1ccc(SC#N)cc1 | inactive |
| NNc1nc(-c2ccc(N)cc2)cs1 | inactive |
| CC(C)C(C)(C)C(C)(C)C(C)(C)S | inactive |
| C[C@H](CCC(=O)O)[C@H]1CC[C@H]2[C@@H]3CC[C@@H]4C[C@H](O)CC[C@]4(C)[C@H]3CC[C@]12C | inactive |
| C[n+]1cc2c3c(ccc2c2ccc4cc5c(cc4c21)OCO5)OCO3 | 0.928 µM (active) |
| CCCCCCCC/C=C/CCCCCCCC1=NCCN1CCO | 15.5 µM (active) |

| Structure (SMILES) | Potency |
| --- | --- |
| [Cl][Bi]([Cl])([c]1ccccc1)([c]1ccccc1)[c]1ccccc1 | 6.88 µM (active) |
| CSc1ccc(C(=O)c2[nH]c(=O)[nH]c2C)cc1 | inactive |
| CCCCCOc1ccccc1/C(=C\SC)n1ccnc1 | inactive |
| OC1(c2ccc(Cl)c(C(F)(F)F)c2)CCN(CCCC(c2ccc(F)cc2)c2ccc(F)cc2)CC1 | 8.49 µM (active) |
| NC(=O)CC[C@@H]1NC(=O)[C@H](Cc2ccccc2)NC(=O)[C@H](Cc2ccc(O)cc2)NC(=O)CCSSC[C@@H](C(=O)N2CCC[C@H]2C(=O)N[C@@H](CCCN=C(N)N)C(=O)NCC(N)=O)NC(=O)[C@H](CC(N)=O)NC1=O | inactive |
| CCCCCCCCOC(=O)c1ccc(O)cc1 | inactive |
| Clc1ccc(C(Cn2ccnc2)OCc2ccc(Sc3ccccc3)cc2)c(Cl)c1 (stereo not given) | inactive |
| C=CC(=O)OCC(CO)(COC(=O)C=C)COC(=O)C=C | 12.3 µM (active) and 17.4 µM (active) |
| CCc1oc2ccccc2c1C(=O)c1cc(Br)c(O)c(Br)c1 | inactive |
| COC(=O)C1=C(C)NC(C)=C(C(=O)OCC(C)C)C1c1ccccc1[N+](=O)[O-] (stereo not given) | 49 µM (active) |
| Nc1cc(C(F)(F)F)ccc1S | inactive |
| [Cl][Au]([Cl])[Cl] | 9.77 µM (active) |
| CN1CCN(CCC(=O)N2c3ccccc3Sc3ccc(C(F)(F)F)cc32)CC1 | 26.8 µM (active) |
| CSc1cnc(C)cn1 | inactive |
| CCCCCCCCS(=O)C(C)Cc1ccc2c(c1)OCO2 (stereo not given) | inactive |
| CCOC(=O)O[C@H](C)OC(=O)c1ccc2c(c1)cc(C(=O)NC1CCN(C(C)C)CC1)n2Cc1cc(-c2ccc(Cl)s2)on1 | 10.2 µM (active) |
| Cc1c(C)c2c(c(C)c1O)CCC(C)(COc1ccc(CC3SC(=O)NC3=O)cc1)O2 (stereo not given) | inactive |
| CCC(Cl)C(Cl)C(Cl)CC(Cl)C(Cl)C(C)Cl (stereo not given) | inactive |
| Cc1cc(O)c(C(C)(C)C)cc1Sc1cc(C(C)(C)C)c(O)cc1C | 48.9 µM (active) |
| CCCCN(CCCC)C(=O)N(CCCC)CCCC | inactive |
